The list is not random: actives were taken first. Their share in the collection is about 3.2%.
ERAP1 inh: ERAP1 (human) enzyme inhibition; Q9NZ08; recombinant ERAP1, Leu-AMC fluorescence, 60 min; inhibition, % at 10.7 µM; 340,000 compounds, 0.15% hits; AID 652197;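 active = mean replicate inhibition of at least 30%, or all replicates individually reaching that 30% level; inactive = mean below 30% and not every replicate reaching it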;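 also: 0% = neutral control wells and 100% = L-leucinethiol positive control wells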
Ecoli rRNA inh: selective bacterial rRNA inhibition in E. coli; E. coli WT GFP vs humanized-ribosome RFP mutants, fluorescence, 24 h; active compounds read low; DMSO median 0, no signal -100; GFP signal change (wild-type ribosome), % (test concentration not listed); 350,000 compounds, 1.6% hits; AID 720706;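 active = significant combined selectivity score with lowered wild-type GFP, culture density cut under 30%, mutant RFP and density less affected; inactive = any of these conditions unmet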
PGC1a acetyl inh: PGC1a acetylation modulation, inhibitor mode. U2OS PGC1a acetylation, AlphaScreen anti-acetyl-lysine; with virally co-expressed GCN5 acetyltransferase. inhibition, % at 15.6 µM. 350,000 compounds, 0.17% hits. AID 651687;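 active = every replicate shows inhibition of at least 40%; inconclusive = mean inhibition at least 40% but some replicate below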;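 also: 0% = neutral control wells and 100% = positive control wells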
DENV2 CPE rescue: inhibitors of DENV2 cytopathic effect; DENV2-infected cells, cytopathic effect rescue, plate reader; CPE inhibition, % at 9.99 µM; 350,000 compounds, 1.7% hits; AID 651640; in the data active = CPE inhibition above about 20%, passing the limit was not always enough; inconclusive = no clear call, values can overlap the other calls; tested in BHK-21 cells;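 also: 0% = median of neutral control wells and 100% = median of positive control wells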
GSIS activator: GLuc luminescence reporter in INS-1E cells, primary screen for activators of glucose-dependent secretion of insulin; 370,000 compounds, 0.61% hits; activation, % at 16.6 µM; INS-1E GLuc reporter insulin secretion, 2-3 h;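 active = lowest replicate activation of at least 40%, so every replicate reaches that level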;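 also: 0% = median of neutral control wells and 100% = median of IBMX positive control wells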
CaV13 ICDI inh: Disruptors of the CACNA1D IQ motif to Ca2+-dependent inactivation inhibitor domain association, primary screening, Förster resonance energy transfer in intact living … | 340,000 compounds, 0.098% hits | AID 743397 | inhibition, % at 12.3 µM | HEK cells, CFP/YFP FRET ICDI-IQ, plate reader, 10 min; percent FRET-ratio fall versus neutral wells;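 active = mean replicate inhibition of at least 30% and at least 1% of replicates passing that level; inconclusive = only one of the two criteria is met; inactive = neither criterion is met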;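 also: 0% = median of the neutral control wells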
Numbers without * were called inactive; ? = inconclusive; / = no result shown; + = active, no number; ! = not active in a repeat.

SMILES | ERAP1 inh | Ecoli rRNA inh | PGC1a acetyl inh | DENV2 CPE rescue | GSIS activator | CaV13 ICDI inh
Cc1cc(Cl)ccc1C(=O)C1CCCN(C(=O)c2ccoc2)C1 (stereo unspecified) | -1.0 | -25.4* | / | 3.4 | -0.8 | -3.0
C[C@H]1CN([C@@H](C)CO)C(=O)c2cc(NS(=O)(=O)c3ccc(F)cc3)ccc2O[C@H]1CN(C)S(=O)(=O)c1ccc(F)cc1 | 1.3 | -2.5 | -16.9 | -2.3 | -10.1 | /
CCN(C[C@H]1[C@H](c2ccccc2)[C@H](CO)N1C(C)=O)C(=O)NC(C)C | 0.0 | 1.8 | 1.2 | 27.2* | 4.0 | /
CC(C)[C@H](NC(=O)C1CCCC1)C(=O)N1CCC[C@H]1C(=O)NCc1ccccc1 | 0.0 | 15.4 | / | 7.6 | / | -6.6
C[C@H](CO)N1C[C@H](C)[C@@H](CN(C)CC2CC2)OCCCC[C@H](C)Oc2ccc(NS(=O)(=O)c3ccc(Cl)cc3)cc2C1=O | 6.0 | -1.9 | -6.9 | -3.0 | -7.7 | /
COc1ccc(-c2cn(CC[C@H]3CC[C@@H](NC(=O)Cc4ccccn4)[C@@H](CO)O3)nn2)cc1 | 0.0 | 1.2 | -2.5 | 12.8 | 4.1 | /
Oc1cc(O)cc(C=Cc2ccc(O)c(O)c2)c1 | 31.1* | -29.2* | / | -0.9 | / | -11.2
COc1ccc(CCNC(=O)C(=O)N2CCCCC2)cc1OC | / | / | -1.3 | / | / | /
C[C@@H]1CCCCO[C@H](CN(C)Cc2ccccc2)[C@H](C)CN([C@H](C)CO)C(=O)c2cc(NC(=O)CCC(F)(F)F)ccc2O1 | -1.2 | -0.1 | -2.5 | 37.3* | -2.6 | /
O=C(Cc1ccccc1)N[C@@H]1C=C[C@H](CC(=O)N2CCOCC2)O[C@@H]1CO | -0.5 | -0.1 | -2.8 | 6.9 | -0.2 | /
O=C(C[C@H]1C[C@@H]2c3cc(NC(=O)Cc4ccncc4)ccc3O[C@@H]2[C@H](CO)O1)NCc1ccccn1 | 0.1 | -0.5 | 3.5 | -6.2 | -4.8 | /
Cc1ccc(CN2C(=O)CCC2C(=O)NCCCN2CCC(C)CC2)cc1 (stereo unspecified) | / | / | -5.1 | / | / | /
OC[C@@H]1[C@@H](c2ccccc2)C2(CN(Cc3cc(F)ccc3F)C2)N1CC1CCCC1 | / | -56.3 | / | / | 3.1 | /
CCCCOP(=O)(c1ccc(N(C)C)cc1)C(O)c1ccc(OC)cc1 (stereo unspecified) | -0.8 | 0.2 | 82.0* | -2.0 | -5.6 | -3.5
CC(Oc1ccc2c3c(c(=O)oc2c1)CCCC3)C(=O)NCc1cccnc1 (stereo unspecified) | 2.1 | -1.5 | / | -4.3 | 48.1* | -6.7
C[C@@H]1CN([C@@H](C)CO)C(=O)Cc2cc(NC(=O)Nc3ccccc3)ccc2O[C@H]1CN(C)Cc1ccc2c(c1)OCO2 | -1.8 | -17.6 | -11.7 | 15.0 | -23.4 | /
CCOc1cccc(C(=O)Nc2ccc3oc(Cc4ccc(Cl)cc4)nc3c2)c1 | 2.5 | -29.8* | / | / | -45.0 | -5.0
COc1ccccc1C(C[N+](=O)[O-])c1c(N)n(C)c(=O)n(C)c1=O (stereo unspecified) | 2.7 | -33.5* | -27.4 | 3.0 | -23.2 | -4.7
Cc1noc(C)c1S(=O)(=O)Nc1cccc2c1O[C@H](CN(C)Cc1ccc(C(=O)O)cc1)[C@H](C)CN([C@@H](C)CO)C2=O | -0.6 | 4.1 | 2.8 | 14.6 | -9.7 | /
CO[C@@H]1CN(C)C(=O)c2ccc(NC(=O)c3cnccn3)cc2OC[C@H](C)N(C)C[C@H]1C | / | 1.1 | -4.1 | / | 5.4 | /
CCOC(=O)C1CCCN(C(=O)CSc2ccc(Br)cc2)C1 (stereo unspecified) | / | / | 78.1* | / | / | /
C[C@@H]1CN([C@@H](C)CO)C(=O)Cc2cc(NC(=O)C3CC3)ccc2O[C@@H]1CN(C)Cc1ccc(C(=O)O)cc1 | -0.5 | 3.7 | -1.7 | 2.4 | 23.4 | /
CCS(=O)(=O)Nc1ccc2c(c1)C(=O)N(C)[C@H]1CC[C@H](CC(=O)NC3CCCCC3)O[C@H]1CO2 | -4.0 | 0.2 | 14.6 | 11.6 | 0.9 | /
N#C/C(=C\c1cccc(O)c1)c1nc2ccccc2o1 | 5.7 | -18.1* | -3.7 | 6.4 | -2.7 | -5.1
CS(=O)(=O)c1ccc(Cl)c(NC(=O)COC(=O)Cc2c[nH]c3ccccc23)c1 | -1.4 | -10.7 | 5.4 | ? | 51.6* | -6.0
SMILES | ERAP1 inh | Ecoli rRNA inh | PGC1a acetyl inh | DENV2 CPE rescue | GSIS activator | CaV13 ICDI inh
CCOCCCNc1nc2nc3ccc(C)cn3c(=O)c2cc1C(=O)NCC1CCCO1 (stereo unspecified) | 57.3* | 18.2 | -6.0 | / | 5.0 | +
O=C(NC(C(=O)N1CCCC1C(=O)NC1CCCC1)c1ccccc1)c1cccs1 (stereo unspecified) | 0.3 | 6.3 | / | 46.8* | 2.8 | -2.3
O=C(C1CC1)N1CC(=O)N2[C@@H](CO)[C@H](c3ccc(C#CCc4ccccc4)cc3)[C@@H]2C1 | 0.5 | 1.0 | -5.1 | 44.8* | 2.0 | /
C[C@@H]1CN([C@H](C)CO)C(=O)c2cc(-c3cccnc3)cnc2O[C@H]1CN(C)C(=O)Nc1ccc(C(F)(F)F)cc1 | -1.3 | -3.7 | 3.9 | 10.5 | -5.2 | /
COc1ccc(CN(C)C[C@@H]2OCCCC[C@H](C)Oc3ccc(NC(=O)Cc4ccccc4)cc3C(=O)N([C@H](C)CO)C[C@@H]2C)cc1 | / | -1.1 | -4.5 | 27.5* | -19.1 | /
CC(C)NC(=O)N1C[C@@H]2C(c3ccccc3)[C@H](C1)N2Cc1ccc(F)cc1 (stereo partly specified) | / | -0.8 | / | / | 11.1 | /
NC(=O)c1c(NC(=O)Cc2ccccc2)sc2c1CCN(Cc1ccccc1)C2 | 0.6 | -3.1 | / | ? | -12.8 | 39.9*
CCCCc1c(-c2ccccc2OC)ncn1CCc1ccccc1OC | 4.5 | -62.9 | / | -5.7 | 25.3 | -10.1
C[C@@H]1CCCCO[C@H](CN(C)C(=O)CCCN(C)C)[C@@H](C)CN([C@@H](C)CO)C(=O)c2cc(NC(=O)Nc3ccc4c(c3)OCO4)ccc2O1 | / | 2.2 | 16.3 | 47.4* | -17.0 | /
COCC(=O)N1CC2(CN(C(=O)NC(C)C)C2)c2c(n(C)c3cc(OC)ccc23)[C@@H]1CO | / | 0.9 | -12.6 | 25.8* | 14.3 | /
COCC(=O)N(C)C[C@@H]1Oc2cc(-c3ccncc3)ccc2S(=O)(=O)N([C@@H](C)CO)C[C@@H]1C | 1.8 | 5.5 | -0.4 | -4.4 | 8.0 | /
COCC1COS(=O)(=O)NC1(C)C (stereo unspecified) | 0.4 | 4.0 | 3.3 | 20.3* | / | -9.3
O=C(C[C@H]1C[C@H]2c3cc(NC(=O)c4ccc5c(c4)OCO5)ccc3O[C@H]2[C@@H](CO)O1)NC1CCCC1 | -1.5 | -2.1 | 2.0 | -1.0 | 13.5 | /
COc1ccc(OC)c(CNS(=O)(=O)c2cc(-c3cc(C)no3)ccc2OC)c1 | -3.9 | 0.5 | 51.1* | 0.7 | 27.5 | -2.7
CCC#CCN(Cc1ccccc1Br)[C@H](/C=C/c1ccccc1)[C@@H](O)Cc1ccccc1 | -1.3 | / | -12.8 | 0.7 | / | /
CCOc1cc(N2CCOCC2)c(OCC)cc1NC(=O)[C@H](C)NC(=O)c1ccco1 | 0.3 | 3.6 | / | 37.5* | -12.7 | -7.6
OC[C@H]1[C@H](c2ccc(-c3cccnc3)cc2)[C@H]2CN(CC3CCOCC3)CCCCN21 | -3.4 | / | 9.2 | 1.5 | / | /
